Laboratory results reported in PubChem BioAssay AID798 (PCMD, 2007).
Among all 220,000 compounds or so, about 300 (0.14%) were called active. Shown is part of a subset that was picked to be rich in actives. Unmarked numbers belong to inactive results.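 The calls were made as follows: active = inhibition of at least 40%; inactive = inhibition below 40%.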

The compounds below were run against Coagulation factor XI (Homo sapiens) (UniProt P03951) (assay: factor XIa enzyme inhibition, large library – biochemical, 1536-well, primary screen (AID 798;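 also: fluorescence of freed AMC excited at 355 nm; 0% = enzyme without compound and 100% = no enzyme blank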)). Settings: purified FXIa, Boc-Glu-Ala-Arg-AMC fluorogenic substrate; at 5 µM; hits give high values.
Coagulation factor XI (Homo sapiens), sequence (P03951 19-387 limits assumed): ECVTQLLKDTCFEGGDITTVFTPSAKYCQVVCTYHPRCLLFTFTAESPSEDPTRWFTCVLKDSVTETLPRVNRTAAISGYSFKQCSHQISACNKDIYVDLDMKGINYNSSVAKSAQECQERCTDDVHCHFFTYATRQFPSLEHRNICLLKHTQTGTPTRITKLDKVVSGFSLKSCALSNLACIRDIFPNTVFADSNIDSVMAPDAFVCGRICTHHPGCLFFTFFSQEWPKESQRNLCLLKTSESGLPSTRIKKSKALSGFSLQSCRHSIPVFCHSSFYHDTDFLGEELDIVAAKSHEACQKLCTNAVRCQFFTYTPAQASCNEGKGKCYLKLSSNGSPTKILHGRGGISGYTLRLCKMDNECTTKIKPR
Coagulation factor XI (Homo sapiens), sequence (P03951 388-625 limits assumed): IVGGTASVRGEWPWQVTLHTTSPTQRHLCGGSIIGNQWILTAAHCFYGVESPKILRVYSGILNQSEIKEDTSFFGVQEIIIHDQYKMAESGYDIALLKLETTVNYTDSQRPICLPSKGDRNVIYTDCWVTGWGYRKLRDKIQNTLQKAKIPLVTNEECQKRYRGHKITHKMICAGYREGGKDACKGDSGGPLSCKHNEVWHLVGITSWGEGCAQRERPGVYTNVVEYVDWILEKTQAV

Row | SMILES | inhibition
1 | CCCCCn1c(=O)c(C(=O)NCc2ccccn2)c(O)c2ccccc21 | 4.5%
2 | CC(C)c1ccc(-n2c(O)c(/C=N/N3CCOCC3)c(=O)[nH]c2=S)cc1 | -2.81%
3 | NCC(O)c1ccc(O)cc1 (stereo not given) | 47.9% (active)
4 | CSc1ccc(C(=O)C2CCCN(Cc3ccn[nH]3)C2)cc1 (stereo not given) | 2.72%
5 | Cc1ccc(Cn2c(C)c3cnn(CC(=O)N4CCC5(CC4)OCCO5)c(=O)c3c2C)cc1 | -2.43%
